# Measured values from publication PMC3218832.
# Columns and labels:
# Assay in all cases: protein binding microarray; high values mean tight binding
# Details in all cases: dsDNA, one strand shown
# RELARELA (p65 homodimer) = RELARELA (p65 homodimer) (Homo sapiens, UniProt Q04206 1-307)
# p50p50 homodimer = p50p50 homodimer (Homo sapiens, UniProt P19838 7-356)
# p52p52 homodimer = molecular target: T1, p52p52 homodimer (Homo sapiens, UniProt Q00653 4-332)
# T1 sequence: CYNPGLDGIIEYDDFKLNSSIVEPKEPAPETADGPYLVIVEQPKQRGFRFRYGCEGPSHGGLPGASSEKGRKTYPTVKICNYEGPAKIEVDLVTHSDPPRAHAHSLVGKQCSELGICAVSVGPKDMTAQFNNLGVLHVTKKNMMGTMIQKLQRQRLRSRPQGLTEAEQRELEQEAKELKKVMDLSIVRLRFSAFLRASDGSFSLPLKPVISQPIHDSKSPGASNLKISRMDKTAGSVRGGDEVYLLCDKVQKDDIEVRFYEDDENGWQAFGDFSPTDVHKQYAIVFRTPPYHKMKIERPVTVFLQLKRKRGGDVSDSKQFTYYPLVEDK
# [1] = molecular target: RELA (p65) subunit of heterodimer;p50 subunit (Homo sapiens;Homo sapiens, UniProt Q04206;P19838 1-307;7-356)
# [2] = molecular target: RELA (p65) subunit of heterodimer;p52 subunit (Homo sapiens;Homo sapiens, UniProt Q04206;Q00653 1-307;4-332)
# RELB subunit;p50 subunit = RELB subunit;p50 subunit (Homo sapiens;Homo sapiens, UniProt Q01201;P19838 120-401;7-356)
# RELB subunit;p52 subunit = molecular target: T2, RELB subunit;p52 subunit (Homo sapiens;Homo sapiens, UniProt Q01201;Q00653 120-401;4-332)
# T2 sequence 1: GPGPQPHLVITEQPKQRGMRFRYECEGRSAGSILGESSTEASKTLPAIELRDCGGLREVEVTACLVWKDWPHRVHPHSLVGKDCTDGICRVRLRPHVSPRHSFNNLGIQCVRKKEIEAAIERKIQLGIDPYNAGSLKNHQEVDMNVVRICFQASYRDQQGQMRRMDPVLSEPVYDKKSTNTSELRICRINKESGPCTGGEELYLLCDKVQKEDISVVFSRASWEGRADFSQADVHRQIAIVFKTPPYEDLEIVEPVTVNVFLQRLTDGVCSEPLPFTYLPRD
# T2 sequence 2: T1 sequence
# [3] = molecular target: C-Rel subunit;p50 subunit (Homo sapiens;Homo sapiens, UniProt Q04864;P19838 1-285;7-356)
# [4] = molecular target: T3, C-Rel subunit;p52 subunit (Homo sapiens;Homo sapiens, UniProt Q04864;Q00653 1-285;4-332)
# T3 sequence 1: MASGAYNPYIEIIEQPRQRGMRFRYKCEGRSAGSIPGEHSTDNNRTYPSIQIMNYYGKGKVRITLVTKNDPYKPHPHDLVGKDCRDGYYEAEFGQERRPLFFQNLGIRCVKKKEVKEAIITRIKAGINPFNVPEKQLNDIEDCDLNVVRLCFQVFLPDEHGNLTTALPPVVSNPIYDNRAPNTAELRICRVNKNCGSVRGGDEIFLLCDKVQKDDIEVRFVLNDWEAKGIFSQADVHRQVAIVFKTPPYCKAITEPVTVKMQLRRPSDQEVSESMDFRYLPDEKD
# T3 sequence 2: T1 sequence
# Chain of RELARELA (p65 homodimer) (Q04206 1-307): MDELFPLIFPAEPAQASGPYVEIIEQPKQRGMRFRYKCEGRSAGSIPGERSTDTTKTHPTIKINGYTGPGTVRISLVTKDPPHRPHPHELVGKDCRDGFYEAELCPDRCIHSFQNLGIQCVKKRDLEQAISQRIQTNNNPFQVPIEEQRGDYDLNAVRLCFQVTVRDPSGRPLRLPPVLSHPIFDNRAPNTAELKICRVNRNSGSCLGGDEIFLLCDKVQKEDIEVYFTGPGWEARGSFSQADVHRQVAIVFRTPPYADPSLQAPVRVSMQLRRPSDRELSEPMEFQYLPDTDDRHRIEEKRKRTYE
# Chain of RELA (p65) subunit of heterodimer;p50 subunit (Q04206 1-307, chain 1 of 2): as the sequence (Q04206 1-307) above
# Chain of RELA (p65) subunit of heterodimer;p50 subunit (P19838 7-356, chain 2 of 2): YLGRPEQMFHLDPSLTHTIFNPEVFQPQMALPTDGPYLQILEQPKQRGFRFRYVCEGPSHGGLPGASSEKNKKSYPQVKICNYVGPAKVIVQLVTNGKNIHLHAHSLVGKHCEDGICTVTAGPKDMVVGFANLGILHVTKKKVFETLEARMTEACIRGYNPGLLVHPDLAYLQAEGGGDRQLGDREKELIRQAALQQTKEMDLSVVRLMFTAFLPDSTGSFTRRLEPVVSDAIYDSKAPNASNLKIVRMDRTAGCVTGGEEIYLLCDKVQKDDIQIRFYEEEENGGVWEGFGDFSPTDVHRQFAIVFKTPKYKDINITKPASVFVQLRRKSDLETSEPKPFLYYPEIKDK
# Chain of p50p50 homodimer (P19838 7-356): as the sequence (P19838 7-356, chain 2 of 2) above
Sequence,binding signal (RELARELA (p65 homodimer)),binding signal (p50p50 homodimer),binding signal (p52p52 homodimer),binding signal [1],binding signal [2],binding signal (RELB subunit;p50 subunit),binding signal (RELB subunit;p52 subunit),binding signal [3],binding signal [4]
AGAAAGTCCCC,1.93 z-score,1.38 z-score,2.13 z-score,1.84 z-score,1.96 z-score,2.19 z-score,1.93 z-score,1.62 z-score,1.91 z-score
AAGAGAGCCCC,-0.68 z-score,0.339 z-score,0.122 z-score,0.109 z-score,-0.015 z-score,-0.0342 z-score,-0.125 z-score,0.0932 z-score,0.00397 z-score
GAATATTCCCT,1.37 z-score,1.19 z-score,1.3 z-score,1.24 z-score,1.28 z-score,1.04 z-score,1.2 z-score,0.882 z-score,1.16 z-score
AAATACGTCCC,0.519 z-score,0.264 z-score,0.547 z-score,0.144 z-score,0.183 z-score,0.285 z-score,0.334 z-score,0.368 z-score,-0.029 z-score
GGATTCCCCCT,2.01 z-score,1.46 z-score,2.93 z-score,2.64 z-score,2.73 z-score,2.83 z-score,2.57 z-score,2.03 z-score,2.78 z-score
AAATTACTCCC,0.447 z-score,0.204 z-score,-0.0753 z-score,0.132 z-score,-0.25 z-score,0.146 z-score,-0.105 z-score,0.213 z-score,-0.11 z-score
GGATGCATCCC,-0.168 z-score,-0.953 z-score,-0.436 z-score,-0.723 z-score,-0.685 z-score,-0.7 z-score,-0.821 z-score,-1.05 z-score,-0.672 z-score
AAATGGACCCC,-0.781 z-score,-0.458 z-score,-0.348 z-score,-0.532 z-score,-0.428 z-score,-0.448 z-score,-0.0987 z-score,-0.615 z-score,-0.473 z-score
AGGTTCATCCC,-0.622 z-score,-0.302 z-score,-0.0688 z-score,-0.431 z-score,-0.313 z-score,-0.476 z-score,-0.362 z-score,-0.498 z-score,-0.243 z-score
CAAATAATCCT,-0.308 z-score,-0.88 z-score,-0.501 z-score,-0.911 z-score,-0.746 z-score,-0.974 z-score,-0.846 z-score,-1.09 z-score,-0.674 z-score
